Source: PubChem BioAssay
Activity calls are given as the source filed them.

Experiments:
[1] = tested on: Plasmodium falciparum Sir2 (PF13_0152, Sir2A); test: pfSir2 binders on small-molecule microarrays, primary screen, biochemical, small-molecule microarray, 635 nm fluorescence (AID 1098); settings: small-molecule microarray binding, fluorescence 635 nm; higher = more signal;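 further: score merges spot fluorescence intensity with its signal-to-noise ratio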
[2] = small-molecule microarray binders of probe aDKK1, primary screen, biochemical, biotinylated probe, 635/667 nm fluorescence (AID 1099); settings: higher = more signal;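 further: score merges 667nm spot fluorescence with signal to noise across triplicate slides; reference of the scale not given here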
[3] = small-molecule microarray binders of probe aCHRDL2, primary screen, biochemical, biotinylated probe, 635/667 nm fluorescence (AID 1100); settings: higher = more signal
[4] = splicing luciferase reporter signal modulators, primary screen, spliceosome inhibition project, cell-based, HEK293, splice +/- reporter (AID 1101); settings: luminescence, 24 h, higher = more signal, called active from +8 up or from −8 down;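 further: HEK293 cells carrying a splicing-competent luciferase reporter gene; test concentration not given here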
[5] = target: Fibroblast growth factor 10 (Homo sapiens) (UniProt O15520); test: FGF10 binders on small-molecule microarrays, primary screen, biochemical, small-molecule microarray, 635 nm fluorescence (AID 1102); settings: FGF10 binding, fluorescence 635 nm, higher = more signal
[6] = tested on: glycogen synthase kinase-3 (GSK3A per assay name; protocol says GSK3B); test: GSK3 binders on small-molecule microarrays, primary screen, biochemical, small-molecule microarray, 635 nm fluorescence, GSK3A (AID 1103); settings: small-molecule microarray binding, fluorescence 635 nm; higher = more signal; further: the record names both GSK3A and GSK3B
[7] = target: Epidermal growth factor receptor (Homo sapiens) (UniProt P00533); test: EGFR binders on small-molecule microarrays, primary screen, biochemical, small-molecule microarray, 635 nm fluorescence (AID 1104); settings: EGFR binding, higher = more signal;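 further: score merges 667 nm emission intensity with spot signal to noise over triplicate slides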
[8] = target: Follistatin-related protein 3 (Homo sapiens) (UniProt O95633); test: FSTL3 binders on small-molecule microarrays, primary screen, biochemical, small-molecule microarray, 635 nm fluorescence (AID 1105); settings: FSTL3 binding, higher = more signal;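 further: score merges emission near 667 nm and signal to noise per printed spot across three slides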
[9] = target: Dickkopf-related protein 1 (Homo sapiens) (UniProt O94907); test: DKK1 binders on small-molecule microarrays, primary screen, biochemical, small-molecule microarray, 635 nm fluorescence scan (AID 1106); settings: DKK1 binding, higher = more signal;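 further: score merges emission near 667 nm with signal to noise over three replicate slides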
[10] = tested on: Inhibin beta A chain (activin A); test: INHBA (activin A) binders on microarrays, primary screen, biochemical, small-molecule microarray, 635 nm fluorescence scan (AID 1107); settings: small-molecule microarray binding, higher = more signal;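 further: mouse activin A protein probed at 4.33 µg/mL on printed slides; score merges bound-protein fluorescence near 667 nm with spot signal-to-noise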

Fibroblast growth factor 10 (Homo sapiens), sequence (O15520 whole entry, looked up): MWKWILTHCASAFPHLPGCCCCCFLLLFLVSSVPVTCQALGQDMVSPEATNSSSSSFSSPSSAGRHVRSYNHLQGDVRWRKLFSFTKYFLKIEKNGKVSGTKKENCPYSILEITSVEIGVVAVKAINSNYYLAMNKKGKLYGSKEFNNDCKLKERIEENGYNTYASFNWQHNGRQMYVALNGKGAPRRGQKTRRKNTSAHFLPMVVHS
Epidermal growth factor receptor (Homo sapiens), sequence (P00533 whole entry, looked up): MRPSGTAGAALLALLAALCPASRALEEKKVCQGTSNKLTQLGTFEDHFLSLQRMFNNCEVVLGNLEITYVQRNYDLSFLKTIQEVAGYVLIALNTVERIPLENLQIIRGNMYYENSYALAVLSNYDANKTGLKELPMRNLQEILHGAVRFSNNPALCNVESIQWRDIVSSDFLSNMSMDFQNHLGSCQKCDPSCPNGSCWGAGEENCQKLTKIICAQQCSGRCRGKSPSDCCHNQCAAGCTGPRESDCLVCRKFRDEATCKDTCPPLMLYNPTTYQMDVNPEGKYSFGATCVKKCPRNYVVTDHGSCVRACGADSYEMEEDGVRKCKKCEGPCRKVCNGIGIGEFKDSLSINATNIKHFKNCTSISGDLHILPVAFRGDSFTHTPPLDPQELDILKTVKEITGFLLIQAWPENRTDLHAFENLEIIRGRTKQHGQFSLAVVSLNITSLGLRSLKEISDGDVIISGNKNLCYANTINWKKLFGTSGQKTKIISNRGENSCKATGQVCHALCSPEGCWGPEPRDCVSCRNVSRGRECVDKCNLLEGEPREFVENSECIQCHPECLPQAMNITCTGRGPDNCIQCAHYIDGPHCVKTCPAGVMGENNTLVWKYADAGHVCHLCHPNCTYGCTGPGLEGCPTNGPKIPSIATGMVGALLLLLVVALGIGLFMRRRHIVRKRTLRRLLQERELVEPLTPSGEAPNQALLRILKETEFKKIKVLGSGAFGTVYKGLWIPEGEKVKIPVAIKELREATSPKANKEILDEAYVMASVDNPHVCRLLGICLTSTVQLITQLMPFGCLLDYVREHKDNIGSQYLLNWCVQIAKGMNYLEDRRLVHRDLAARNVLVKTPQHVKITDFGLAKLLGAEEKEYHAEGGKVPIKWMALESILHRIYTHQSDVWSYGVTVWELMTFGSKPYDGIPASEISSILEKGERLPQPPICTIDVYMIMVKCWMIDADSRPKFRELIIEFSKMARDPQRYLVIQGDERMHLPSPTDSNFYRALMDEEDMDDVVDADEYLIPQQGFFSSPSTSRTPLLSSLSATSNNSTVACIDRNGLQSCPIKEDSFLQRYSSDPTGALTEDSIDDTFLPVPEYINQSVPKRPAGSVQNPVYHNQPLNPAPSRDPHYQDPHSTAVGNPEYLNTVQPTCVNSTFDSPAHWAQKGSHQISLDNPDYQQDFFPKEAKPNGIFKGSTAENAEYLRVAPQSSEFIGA
Follistatin-related protein 3 (Homo sapiens), sequence (O95633 whole entry, looked up): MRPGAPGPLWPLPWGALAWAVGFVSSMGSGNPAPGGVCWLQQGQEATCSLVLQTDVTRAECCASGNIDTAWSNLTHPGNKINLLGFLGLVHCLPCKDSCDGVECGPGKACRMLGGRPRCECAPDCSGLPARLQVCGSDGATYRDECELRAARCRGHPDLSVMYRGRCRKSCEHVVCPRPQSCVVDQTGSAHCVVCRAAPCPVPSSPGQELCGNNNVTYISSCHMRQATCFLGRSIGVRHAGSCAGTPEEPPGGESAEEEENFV
Dickkopf-related protein 1 (Homo sapiens), sequence (O94907 whole entry, looked up): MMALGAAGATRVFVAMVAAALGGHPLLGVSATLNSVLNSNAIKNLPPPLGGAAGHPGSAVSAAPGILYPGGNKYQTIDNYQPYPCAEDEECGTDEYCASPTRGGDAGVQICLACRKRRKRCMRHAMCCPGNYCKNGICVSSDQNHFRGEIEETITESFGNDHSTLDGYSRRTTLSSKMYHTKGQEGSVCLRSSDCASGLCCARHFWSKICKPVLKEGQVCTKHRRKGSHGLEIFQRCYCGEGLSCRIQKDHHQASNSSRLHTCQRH

| Structure (SMILES) | composite z-score [1] | composite z-score [2] | composite z-score [3] | z-score [4] | composite z-score [5] | composite z-score [6] | composite z-score [7] | composite z-score [8] | composite z-score [9] | composite z-score [10] |
| --- | --- | --- | --- | --- | --- | --- | --- | --- | --- | --- |
| COc1cc2c(cc1O)C(C)N(Cc1cc3c(cc1Br)OCO3)CC2 (stereo not given) | 1 | 0.623 | 0.749 | -0.363 (inactive) | -0.0175 | -1.11 | -0.277 | -0.475 | -0.165 | 0.561 |
| Cc1ccc(F)cc1S(=O)(=O)N[C@@H]1CCN(Cc2ccc(Oc3ccccc3)cc2)C1 | 0.499 | -0.392 | -0.38 | 1.25 (inactive) | 0.271 | -0.632 | -0.0463 | 0.626 | 0.47 | 0.192 |
| C[n+]1ccc(CCCO)cc1 | 0.365 | -0.0442 | 0.0977 | -0.164 (inactive) | 0.113 | -0.262 | -0.455 | 0.0584 | 0.457 | 1.57 |
| CN(C)CCCNC(=O)[C@@H]1c2ccccc2C(=O)N(Cc2ccc(OC(F)(F)F)cc2)[C@H]1c1ccc(CO)cc1 | 1.33 | -0.115 | 0.56 | 0.0681 (inactive) | 0.0228 | 0.887 | -0.617 | 0.351 | 0.0558 | 0.561 |
| Cc1ccc(S[C@]2(C(=O)O)CC(=O)N(Cc3ccccc3Cl)[C@@H]2c2ccc(CO)cc2)cc1 | -0.189 | 0.505 | 0.938 | 1.39 (inactive) | -0.165 | -0.851 | -0.84 | -1.1 | -0.817 | 0.387 |
| COc1ccc(C(O)C2C=CC3C(=O)N(c4ccccc4)C(=O)C3N2Nc2ccccc2)cc1OCc1ccccc1 (stereo not given) | 0.964 | 0.294 | 0.77 | 0.161 (inactive) | 1.21 | 1.29 | -0.0831 | 1.29 | -0.0662 | 0.726 |
| Cc1ccc(S[C@]2(C(=O)NCCN3CCOCC3)CC(=O)N(Cc3ccccc3C(F)(F)F)[C@@H]2c2ccc(CO)cc2I)cc1 | 1.3 | -0.102 | 0.93 | -1.55 (inactive) | -0.973 | -0.728 | -0.842 | -1.13 | -1.15 | 0.446 |
| COC(=O)[C@@]1(Cc2ccc(OC)cc2)[C@H]2c3cc(C(=O)N(C)C)n(Cc4nc5ccccc5[nH]4)c3C[C@H]2CN1C(=O)c1ccccc1 | 0.432 | 0.956 | 0.958 | -1.21 (inactive) | 1.09 | 1.23 | 0.0916 | 1.35 | -0.463 | 0.777 |
| COCCOC(=O)N1C(=O)[C@@]2(c3cc(C#CC4=CCCCC4)ccc31)[C@H](C(=O)N1CCN(c3ncccn3)CC1)[C@H]1C(=O)O[C@H](c3ccccc3)[C@H](c3ccccc3)N1[C@@H]2c1ccc(O)cc1 | 0.827 | 0.646 | 0.509 | 0.345 (inactive) | 0.664 | 1.27 | 0.466 | 1.14 | 0.496 | 0.275 |
| Cc1c(NC(=O)/C(C#N)=C/C=C/c2ccccc2[N+](=O)[O-])c(=O)n(-c2ccccc2)n1C | 1.03 | -0.0194 | 0.147 | 4.71 (inactive) | 0.386 | 0.417 | 0.187 | 0.71 | 0.446 | 0.0089 |
| Cc1ccc(S[C@]2(C(=O)NC(C)C)CC(=O)N(Cc3ccccc3C(F)(F)F)[C@@H]2c2ccc(CO)cc2I)cc1 | 1.29 | 0.386 | 1.09 | -1.42 (inactive) | -1.41 | -1.1 | -1.64 | -1.29 | -1.7 | 0.889 |
| CC(=O)n1cc(C(O)C2C=CC3C(=O)N(Cc4ccccc4)C(=O)C3N2n2cnnc2)c2ccccc21 (stereo not given) | 1.17 | -0.0358 | 0.205 | 0.108 (inactive) | -0.167 | -0.243 | -0.0707 | 0.19 | 0.12 | 0.713 |
| O=C1c2ccccc2[C@@]2(Cc3ccccc3N(C3CC3)C2=O)[C@H](c2ccc(CO)cc2)N1C1CCCCC1 | -1.5 | 0.16 | 0.615 | -0.402 (inactive) | -0.364 | -0.492 | -0.412 | -0.558 | -0.526 | 0.5 |
| O=C(NC1CC1)[C@@H]1c2ccccc2C(=O)N(Cc2ccccc2)[C@H]1c1ccc(CO)cc1 | 1.73 | -0.474 | 0.211 | 0.135 (inactive) | 0.209 | 0.714 | -0.375 | -0.298 | -0.551 | 0.443 |
| CON(C)C(=O)C=C1C[C@@H](c2cccc(Cl)c2)O[C@@H](c2cccc(Cl)c2)O1 | 1 | 0.0204 | -0.126 | -1.16 (inactive) | -0.148 | 0.846 | -0.185 | 0.243 | 0.484 | 0.9 |
| COC(=O)[C@@]1(Cc2ccc(OC)cc2)[C@H]2c3cc(C(=O)N4CCCC4)n(CCc4cc5ccccc5[nH]4)c3C[C@H]2CN1C(=O)c1ccccc1 | 1.52 | 1.64 | 1.43 | 0.0555 (inactive) | 0.893 | 0.591 | 0.124 | 1.2 | -0.281 | 0.881 |
